Hits are enriched below; roughly 19% of the tested compounds scored in any of these assays.
TDP1 cell noCPT: qHTS for Inhibitors of human tyrosyl-DNA phosphodiesterase 1 (TDP1): qHTS in cells in absence of CPT. AID 686978, 2013. Potency, µM (doses to about 46.2 µM), without a hit: top-dose activity change, negative = growth inhibition, most hits filed as inhibitors. 15% of 420,000 active. DT40 Tdp1-/- hTDP1 cells, no CPT, ATP luminescence, 48 h; further: nearly all actives have a fitted effect of over 55% in size
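Compound effects on proliferation are scored in DT40 Tdp1-/-;hTDP1 cells in the absence of CPT. ATP levels (CellTiter-Glo luminescence) are recorded after a ≥48 hr, 37 °C incubation.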
RORgamma inh: inhibitors of mouse ROR gamma transcriptional activity; P51450; Drosophila S2 Gal4-RORgamma UAS-luciferase reporter, 20 h; Potency, µM (top dose mostly 53.6 µM), for inactives: top-dose activity change, negative = inhibition, most hits filed as inhibitors; 5.4% of 310,000 active; further: nearly all actives have a fitted effect of over 60% in size
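Stably transfected Drosophila Schneider cells are the test system, with ROR gamma fused to Gal4 and luciferase under UAS control; luminescence is read after 20 hr of 700 uM copper sulfate induction at ambient temperature.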
DT40 TDP1 CPT: growth inhibition of DT40 Tdp1-/-;hTDP1 cells with camptothecin (screen for TDP1 inhibitors); 12% of 420,000 active; chicken DT40 Tdp1-/-;hTDP1 cells + 20 nM CPT, ATP luminescence, 48 h; Potency, µM (top dose mostly 46.2 µM), inactives show at the top dose activity change, negative = growth inhibition, most hits filed as inhibitors; further: nearly all actives have a fitted effect of over 55% in size
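Chicken DT40 Tdp1-/- cells stably complemented with human TDP1 were seeded at 400 cells/well in medium containing 20 nM camptothecin, exposed to pin-transferred compounds, and grown at 37 °C for at least 48 hr. Viability was read as ATP luminescence.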
Gal4-VP16 FLuc: Gal4-VP16 reporter inhibition counter-screen. AID 2546. Potency, µM (series often up to 53.6 µM), for inactives: at the highest dose activity, negative = inhibition, most hits filed as inhibitors. Drosophila S2 Gal4-VP16 UAS-luciferase, luminescence, 20 h. 3.5% of 310,000 active;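 further: Gal4-VP16 expression switched on by copper sulfate through the metallothionein promoter; nearly all actives have a fitted effect of over 50% in size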
TDP1 inh: blocks human tyrosyl-DNA phosphodiesterase 1; Potency, µM (doses to about 130 µM), for inactives: at the top dose activity change, negative = inhibition, actives largely listed as inhibitors; AID 485290; Q9NUW8; 0.28% of 350,000 active; recombinant TDP1, AlphaScreen DNA substrate cleavage; further: nearly all actives have a fitted effect of over 40% in size
Target sequence (Q9NUW8 whole entry, looked up): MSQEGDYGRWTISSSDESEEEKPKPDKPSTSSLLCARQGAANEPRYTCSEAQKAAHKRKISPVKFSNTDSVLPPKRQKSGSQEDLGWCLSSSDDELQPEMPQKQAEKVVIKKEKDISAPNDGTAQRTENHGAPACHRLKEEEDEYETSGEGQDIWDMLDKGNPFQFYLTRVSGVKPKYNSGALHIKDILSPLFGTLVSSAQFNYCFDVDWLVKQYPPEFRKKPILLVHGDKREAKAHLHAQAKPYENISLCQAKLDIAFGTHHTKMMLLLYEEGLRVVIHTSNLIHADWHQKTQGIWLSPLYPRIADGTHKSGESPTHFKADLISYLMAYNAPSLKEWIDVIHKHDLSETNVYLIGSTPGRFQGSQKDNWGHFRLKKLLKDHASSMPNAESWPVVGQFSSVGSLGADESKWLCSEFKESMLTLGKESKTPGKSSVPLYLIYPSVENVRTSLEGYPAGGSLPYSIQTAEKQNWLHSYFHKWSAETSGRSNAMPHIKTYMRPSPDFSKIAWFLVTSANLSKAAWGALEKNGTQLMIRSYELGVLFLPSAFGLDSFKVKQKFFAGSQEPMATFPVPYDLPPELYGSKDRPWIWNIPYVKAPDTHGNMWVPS
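Enzyme-compound mixtures sat 15 min at room temperature, followed by a 5 min reaction with 15 nM final substrate and 10 min with AlphaScreen beads. Recombinant human Tdp1 was used at 1 nM final.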
Numbers without * were called inactive; ? = inconclusive; . = not tested or not shown; [ ] = dose if it differs, or a comment. The call rests on the fitted dose curve; in most records, active means well fitted curve in the direction sought with a large enough effect; inconclusive means small, poorly fitted or top-dose-only effect, or another doubt; inactive means no such curve, though single readings can be large; an effect the other way counts as inactive or inconclusive. On the % scale 0 is the no-effect control and ±100 the full control effect; potency means the concentration at half of the fitted maximal effect.

SMILES	TDP1 cell noCPT	RORgamma inh	DT40 TDP1 CPT	Gal4-VP16 FLuc	TDP1 inh
c1ccc(C[C@H]2CNCCN2CCc2cccc3ccccc23)cc1	10µM*	.	?	.	-2%
COc1cccc(N2CCN(C(=O)c3ccc(NC(=O)c4nsc5ccccc45)cc3)CC2)c1	?	.	?	.	3%
COCc1ccc(CN2CCCC(CCC(=O)NCc3cccc(OC)c3)C2)o1 (stereo not given)	-7%	-7%	3%	-1%	6%
N#CCCNS(=O)(=O)c1ccc(C(=O)OCC2CCCCC2)cc1	-6%	-24%	7%	-23%	6%
O=C(Nc1ccccc1)Nc1ccc2c(c1)CCC2	-12%	4%	-12%	24%	5%
CCc1nnc(NC(=O)c2nc(S(=O)(=O)Cc3ccc(C)cc3)ncc2Cl)s1	21µM*	16µM*	16µM*	11µM*	3%
C(=C\c1ccccc1)/CN1CCN(C(c2ccnc3ccccc23)c2nnnn2-c2ccc3c(c2)OCCO3)CC1 (stereo not given)	21µM*	.	16µM*	.	.
O=C(/C=C/c1ccc(F)cc1)c1ccccc1Br	16µM*	?	?	?	-6%
Cc1ccccc1N1C(N)=NC(N)=NC1(C)C	?	6%	-2%	6%	5%
Cc1c(CCC(=O)NC2CC2)c(=O)oc2c(C)c(O)ccc12	-16%	-5%	8%	-6%	.
Cc1ccc(NC(=O)CSc2nc3ccccc3nc2N2CCOCC2)cc1	16µM*	14%	?	-1%	3%
COc1ccccc1CNC(=O)CN1CCC(NC(=O)c2ccccc2F)CC1	0%	20%	-4%	-9%	0%
CCOC(=O)C1CCCN(C/C=C/c2ccccc2[N+](=O)[O-])C1 (stereo not given)	-11%	1%	-7%	6%	-3%
Cc1ccc(/C=N/NC(=O)Cc2c[nH]c3ccccc23)c(C)c1	?	37%	-24%	-4%	7%
COC(=O)C1=C(C(=O)OC)[C@@H]2Nc3ccccc3[C@@]23C[C@@H](C(=O)OC)N(S(=O)(=O)c2ccc(C(F)(F)F)cc2)C3=N1	.	.	.	.	17%[12.3 µM]
CC(C)(C)S(=O)N1Cc2cc(C(=O)NCCCN3CCOCC3)nc(-c3cccc(-c4cc5ccccc5o4)c3)c2[C@@H]1CCO (stereo not given in full)	18µM*	.	13µM*	.	.
COc1ccc(Cn2nnnc2C(CC(C)C)N2CCN(c3ccccc3)CC2)cc1 (stereo not given)	15µM*	19%	18µM*	2%	8%
CC(=O)NC(C)(c1ccccc1)c1nc(-c2cccc3cccnc23)cs1 (stereo not given)	15µM*	.	21µM*	.	.
O=C(c1ccc2c(c1)OCO2)N1CCC2(CC1)Oc1ccc(Cl)cc1C(=O)C21CC(c2ccccc2)=NO1 (stereo not given)	-16%	14%	-4%	-4%	1%
O=C(c1cnccn1)N1CCC2(CCCN(c3ncccn3)C2)CC1	-27%	8%	5%	11%	.
O=C1OC[C@H]2CCCN2C(=O)[C@@H](CC(=O)N(CCO)Cc2ccccc2)C/C=C\CC[C@@H]1Cc1ccc(F)cc1	21µM*	.	18µM*	.	0%
CNC(=O)c1[nH]cnc1C(=O)N[C@@H](CCCCNC(=O)OC(C)(C)C)C(=O)OC(C)(C)C	-12%	-32%	?	3%	6%
COc1ccc(Cc2cc(NCc3ccccc3)c3ncn(C(C)C)c3c2)cc1	21µM*	.	?	.	8%
O=C(Nc1cc(-c2nc3ncccc3o2)ccc1Cl)c1ccc2c(c1)OCO2	?	.	-12%	.	-2%
COc1ccc(S(=O)(=O)N2CCCC2CNC(=O)C(=O)NCc2ccc(C)cc2)cc1 (stereo not given)	16µM*	.	?	.	0%
COc1ccc(N(Cc2cc3ccc(C)cc3[nH]c2=O)C(=O)c2ccco2)cc1	21µM*	13%	23µM*	-1%	4%
COc1cc(OC)c(N(C)C(=O)c2sc3nc4n(c(=O)c3c2C)CCCC4)cc1Cl	16µM*	.	?	.	5%
COc1ccc(NS(=O)(=O)c2ccc(-n3cnnn3)cc2)cc1OC	9.2µM*	-5%	16µM*	10µM*	5%
COc1ccc(CN2CCCC(C(=O)c3ccc(SC)cc3)C2)cc1Cn1cccn1 (stereo not given)	?	12%	?	-2%	8%
